Data: PubChem BioAssay (Tox21)
Where “and” joins values, the source holds several entries; their conditions need not be identical. Identical values can stand only once. Records with an inconclusive call do not appear. A structure can be active in one record and inactive in another. Calls of active or inactive are those of the source. Unless noted, calls come from the whole dose curve; as a rule, active = well fitted curve in the direction sought with a large enough effect in the repeat runs; inconclusive = weak or mixed curves; inactive = no such curve, though single readings can be large; an effect the other way counts as inactive or inconclusive.

Tests used:
[1] = qHTS assay to identify small molecule agonists of the hypoxia (HIF-1) signaling pathway - cell viability counter screen (AID 1224844; calls by dose curve; note: nearly all actives have a fitted effect of over 50% in size)
Outline: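 Luminescent ATP content (CellTiter-Glo, 30 min, room temperature) served as the viability measure in HRE-bla ME-180 cells exposed to compounds for 17 hrs in low-serum medium (0.5% dialyzed FBS).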

[2] = qHTS assay to identify small molecule agonists of H2AX (AID 1224845; active = well fitted activation curve with a large enough effect in the signal ratio in the repeat runs, not every such curve was filed as active; the % refers to the signal ratio)
Outline: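 Phospho-H2AX Ser139 measured by HTRF (ex 320 nm; em 665 and 620 nm) after 24 hr antibody incubation. Compounds, 15 concentrations, 0.76% DMSO, were applied to CHO-K1 cells for 3hr at 37C before lysis.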

[3] = qHTS assay to identify small molecule agonists of the hypoxia (HIF-1) signaling pathway (AID 1224846; active = well fitted activation curve with a large enough effect in the signal ratio in the repeat runs, not every such curve was filed as active; the % refers to the signal ratio)
Outline: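 Measured by blue/green FRET after loading CCF4-AM: beta-lactamase expressed from a hypoxia response element in ME-180 cells. Test agents were delivered in DMSO and left 17 hrs; cells had been plated 5 hrs earlier in low-serum (0.5% dialyzed FBS) medium.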

[4] = qHTS assay to identify small molecule agonists of H2AX - cell viability counter screen (AID 1224847; calls by dose curve;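 note: wild-type CHO-K1 cells; top concentration of the series differs between compounds; nearly all actives have a fitted effect of over 30% in size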)
Outline: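 CHO-K1 wt, 1000 cells/well, o/n 37C; cpds 15 conc, 3 h 37C, 0.76% DMSO; CellTiter-Glo, 30 min RT, luminescence.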

[5] = qHTS assay to identify small molecule antagonists of the estrogen related receptor (ERR) signaling pathway from Tox21 library (AID 1224848); note: nearly all actives have a fitted effect of over 50% in size
Outline: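 Reading was by luminescence 30 min after ONE-Glo addition. Before that, ERR cells at 2,000 per well had rested 6 h at 37 C/5% CO2 and then received pin-tooled compounds in DMSO for 18 h at 37 C.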

[6] = qHTS assay to identify small molecule agonists of the estrogen related receptor (ERR) signaling pathway from Tox21 library (AID 1224849; calls by dose curve; note: nearly all actives have a fitted effect of over 15% in size); conditions: ERR reporter cell line, ONE-Glo luciferase, 18 h
Outline: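 We plated ERR reporter cells, waited 6 h, added compounds in DMSO by pin tool and incubated them 18 h at 37 C. ONE-Glo was then added and luminescence read after 30 min.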

[7] = qHTS RealTime-Glo MT Cell Viability Assay in HepG2 cells - 24 hour (AID 1224867); note: nearly all actives have a fitted effect of over 50% in size
Outline: (§1)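 qHTS, HepG2, 600 cells/well, RealTime-Glo (NanoLuc + prosubstrate) added with cells; 5 h preincubation; DMSO compound addition; 37 C; luminescence at 0/8/16/24/32/40 h.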

[8] = qHTS RealTime-Glo MT Cell Viability Assay in HEK293 cells - 32 hour (AID 1224868); note: top concentration of the series differs between compounds; nearly all actives have a fitted effect of over 50% in size
Outline: (§2)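 Assay medium contained NanoLuc luciferase plus cell-permeant prosubstrate, added with HEK293 cells at 600 cells/well. After 5 h at 37 C/5% CO2 compounds were added; plates stayed at 37 C for 40 h with serial luminescence reads.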

[9] = A CellTox Green Cytotoxicity Assay to monitor cytotoxicity in HEK293 cells - 0 hour (AID 1224869); note: nearly all actives have a fitted effect of over 50% in size
Outline: (§3)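 Each value comes from one timepoint of a single continuous run in which HEK293 cells with CellTox Green were exposed to compound for up to 40 h at 37 C, dye fluorescence rising with cell death.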

[10] = qHTS RealTime-Glo MT Cell Viability Assay in HepG2 cells - 40 hour (AID 1224870); note: nearly all actives have a fitted effect of over 50% in size
Outline: (§4)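 Real-time viability: cells seeded at 600 per well together with NanoLuc and cell-permeant prosubstrate, compounds added after 5 h incubation. Luminescence tracked at 0, 8, 16, 24, 32 and 40 h of exposure.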

[11] = A CellTox Green Cytotoxicity Assay to monitor cytotoxicity in HEK293 cells - 40 hour (AID 1224871); note: nearly all actives have a fitted effect of over 45% in size
Outline: as §3

[12] = qHTS RealTime-Glo MT Cell Viability Assay in HEK293 cells - 16 hour (AID 1224872)
Outline: as §2

[13] = qHTS RealTime-Glo MT Cell Viability Assay in HepG2 cells - 8 hour (AID 1224873); note: nearly all actives have a fitted effect of over 55% in size
Outline: as §4

[14] = qHTS RealTime-Glo MT Cell Viability Assay in HEK293 cells - 40 hour (AID 1224874); conditions: RealTime-Glo luminescence; max response: stronger effect = lower value; note: nearly all actives have a fitted effect of over 50% in size
Outline: (§5)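 qHTS format; HEK293 cells with NanoLuc/prosubstrate reagent, 37 C/5% CO2 for 5 h pre-dosing; compounds 23 nL in DMSO; luminescence at each time point reflects viable cells.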

[15] = A CellTox Green Cytotoxicity Assay to monitor cytotoxicity in HEK293 cells - 24 hour (AID 1224875); note: nearly all actives have a fitted effect of over 45% in size
Outline: as §3

[16] = qHTS RealTime-Glo MT Cell Viability Assay in HepG2 cells - 32 hour (AID 1224877); note: nearly all actives have a fitted effect of over 55% in size
Outline: as §1

[17] = A CellTox Green Cytotoxicity Assay to monitor cytotoxicity in HepG2 cells - 24 hour (AID 1224878); note: nearly all actives have a fitted effect of over 45% in size; note: potency is the fitted concentration of half-maximal effect
Outline: (§6)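 Continuous culture of HepG2 cells with a membrane-impermeant DNA dye; rising fluorescence marks dead cells. Compound exposure lasted up to 40 h at 37 C, with reads every 8 h from 0 h.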

[18] = A CellTox Green Cytotoxicity Assay to monitor cytotoxicity in HepG2 cells - 40 hour (AID 1224879); note: nearly all actives have a fitted effect of over 40% in size; note: potency is the fitted concentration of half-maximal effect
Outline: as §6

[19] = qHTS RealTime-Glo MT Cell Viability Assay in HEK293 cells - 0 hour (AID 1224880); note: top concentration of the series differs between compounds; nearly all actives have a fitted effect of over 45% in size
Outline: as §5

[20] = A CellTox Green Cytotoxicity Assay to monitor cytotoxicity in HepG2 cells - 16 hour (AID 1224876); note: nearly all actives have a fitted effect of over 45% in size; note: potency is the fitted concentration of half-maximal effect
Outline: as §6
% is set by controls: 0 for no effect and ±100 for the full control effect.

O=[N+]([O-])/N=C1\NCCN1Cc1ccc(Cl)nc1
inactive: Potency [1] | Potency [2] | outcome [3] | Potency [4] | Potency [5] | activity change, positive = activation ([6]; at 42.5 µM (top of the series)) 0.753% | activity change, positive = activation ([6]; at 92.4 µM (top of the series)) -0.637% | Potency [7] | Potency [8] | Potency [9] | Potency [10] | Potency [11] | Potency [12] | Potency [13] | max response [14] 1.13% and 0.238% | Potency [15] | Potency [16] | Potency [17] | Potency [18] | Potency [19]

Oc1ccc(Cl)cc1Cl
inactive: Potency [1] | Potency [2] | outcome [3] | Potency [4] | Potency [5] | activity change, positive = activation ([6]; at 92.4 µM (top of the series)) -0.925% and -0.996% | Potency [8] | Potency [9] | Potency [10] | Potency [11] | Potency [12] | max response [14] 3.11% | Potency [20] | Potency [16] | Potency [17] | Potency [18] | Potency [19]

CC(C)(O)C#N
inactive: Potency [1] | Potency [2] | outcome [3] | Potency [4] | Potency [7] | Potency [8] | Potency [9] | Potency [10] | Potency [11] | Potency [12] | Potency [13] | max response [14] 1.12% and 7.67% | Potency [16] | Potency [17] | Potency [18] | Potency [19]

C=CC(Cl)CCl (centres undefined)
inactive: Potency [1] | Potency [2] | outcome [3] | Potency [4] | Potency [7] | Potency [8] | Potency [9] | Potency [10] | Potency [11] | Potency [12] | Potency [13] | max response [14] 19.1% and 0.374% | Potency [15] | Potency [16] | Potency [17] | Potency [18] | Potency [19]

CCC/C=N/O
inactive: Potency [1] | Potency [2] | outcome [3] | Potency [4] | Potency [7] | Potency [8] | Potency [9] | Potency [10] | Potency [11] | Potency [12] | Potency [13] | max response [14] -8.66% and 0.163% | Potency [15] | Potency [20] | Potency [16] | Potency [17] | Potency [18]

S=c1[nH]c2ccccc2[nH]1
inactive and 21.9 µM (active): Potency [20] | Potency [17] | Potency [18]
inactive: Potency [1] | Potency [2] | outcome [3] | Potency [4] | Potency [5] | activity change, positive = activation ([6]; at 92.4 µM (top of the series)) -4.19% and 0.256% | Potency [7] | Potency [8] | Potency [9] | Potency [10] | Potency [11] | Potency [12] | max response [14] 4.47% and 4.64% | Potency [16]
